Several values for one entry are separate records, joined by “and”; a condition that tells them apart may be missing. Equal entries are not always repeated. Among all 340,000 compounds or so, about 5,100 (1.5%) were called active.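 How the source made its calls: active means mean Tm shift, scaled 0 neutral to 100 positive control, at about 1.3% or above, every replicate too (limit read from the data); inconclusive means no clear call, values can overlap the other calls; inactive means the rest.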 The full list was thinned out, with actives kept by preference.
The compounds below were run against Fibroblast growth factor 22 (Homo sapiens) (UniProt Q9HCT0) (assay: FGF22 ligand-induced thermal stabilization – biophysical, thermal shift, single point, FGF22 synaptogenesis inhibitor project, primary screen (AID 651658)). Settings: recombinant FGF22 thermal shift, SYPRO orange fluorescence; at 9.99 µM; hits give high values; percent of sucrose octasulfate shift, DMSO zero.
Fibroblast growth factor 22 (Homo sapiens), sequence (Q9HCT0 whole entry, looked up): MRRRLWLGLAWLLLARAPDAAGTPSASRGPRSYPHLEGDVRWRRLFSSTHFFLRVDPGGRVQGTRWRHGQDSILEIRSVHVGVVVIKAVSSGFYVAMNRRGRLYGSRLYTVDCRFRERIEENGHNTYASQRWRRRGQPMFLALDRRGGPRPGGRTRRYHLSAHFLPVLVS
For `O=C(Nc1ccncc1)Nc1ccc(F)cc1`, the activity (Tm shift, normalised) was 0.093% (inactive). With `COc1ccccc1C(=O)NNC(=O)c1ccc(NC(=O)c2ccccc2)cc1` the activity (Tm shift, normalised) was 1.4% (active). In the case of `CCS(=O)(=O)N[C@@H]1CC[C@@H](CC(=O)NCC2CC2)O[C@H]1CO`, the activity (Tm shift, normalised) is reported as 0.034% (inactive). In the case of `COc1ccccc1-c1ccc2c(c1)O[C@H](CN(C)C(=O)c1cccnc1)[C@H](C)CN([C@@H](C)CO)S2(=O)=O`, the activity (Tm shift, normalised) is reported as -0.096% (inactive). With `Cc1nn(-c2ccccc2)c(C)c1NC(=O)COC(=O)c1cc(Cl)ccc1O` the activity (Tm shift, normalised) was -0.058% (inactive). In the case of `CCCC#Cc1ccc2c(c1)O[C@@H](CN(C)C(=O)c1cccnc1)[C@H](C)CN([C@H](C)CO)S2(=O)=O`, the activity (Tm shift, normalised) is reported as -0.014% (inactive). `Cc1ccc(S(=O)(=O)N(C)C)cc1NC(=O)c1ccccc1Br` was tested, and the activity (Tm shift, normalised) was -0.075% (inactive). For `Nc1ccc(C(=O)OCC(=O)NC2CCS(=O)(=O)C2)cc1[N+](=O)[O-]` (stereo not drawn), the activity (Tm shift, normalised) was 43.7% (active). `COc1cccc(C(=O)NNS(=O)(=O)c2ccc(F)cc2)c1` was tested, and the activity (Tm shift, normalised) was 0.083% (inactive). With `COc1ccc([Si](C)(C)[C@@H]2[C@@H](CCO)O[C@]3(C(=O)N(Cc4ccccc4)c4ccc(N5CCC5=O)cc43)[C@H]2C)cc1` the activity (Tm shift, normalised) was 1.09% (inactive). With `CC(C)NC(=O)N(C)C[C@@H]1Oc2c(NC(=O)c3nc4ccccc4s3)cccc2C(=O)N([C@H](C)CO)C[C@H]1C` the activity (Tm shift, normalised) was 29.2% (active). `C[C@@H](NC(=O)C[C@H]1CC[C@@H](NC(=O)Cc2ccccn2)[C@@H](CO)O1)c1ccccc1` was tested, and the activity (Tm shift, normalised) was -0.123% (inactive). `CSc1ccc(/C=N/NC(=O)c2cccc(Cl)c2)cc1` was tested, and the activity (Tm shift, normalised) was 0.743% (inactive). With `CN(Cc1ccccc1)S(=O)(=O)c1nnc(NC(=O)c2ccccc2F)s1` the activity (Tm shift, normalised) was -0.151% (inactive). In the case of `COc1ccc(NC(=O)N(C)C[C@H]2OCCCC[C@H](C)Oc3ccc(NC(=O)c4ccncc4)cc3C(=O)N([C@H](C)CO)C[C@@H]2C)cc1`, the activity (Tm shift, normalised) is reported as -0.473% (inactive). With `C[C@@H]1CN([C@H](C)CO)C(=O)c2cc(C3=CCCC3)cnc2O[C@@H]1CN(C)C(=O)Nc1ccc(F)cc1` the activity (Tm shift, normalised) was -0.106% (inactive). With `CC(C)(C)N1C(=O)c2c(C(=O)OCc3ccccc3)[nH]c(-c3ccccc3)c2C1=O` the activity (Tm shift, normalised) was 2.17% (active). With `COc1ccc2c3c([nH]c2c1)[C@H](CO)N(Cc1ccccc1Cl)CC31CN(C(=O)C2CC2)C1` the activity (Tm shift, normalised) was 0.006% (inactive). With `CC(=NNC(=O)c1ccc2nc[nH]c2c1)c1ccc(Br)cc1` the activity (Tm shift, normalised) was 0.573% (inactive). With `O=C(C[C@H]1CC[C@H](NC(=O)C2CCC2)[C@@H](CO)O1)NCCCN1CCOCC1` the activity (Tm shift, normalised) was 0.216% (inactive). For `C[C@H](CO)N1C[C@H](C)[C@H](CN(C)C(=O)Cc2ccccn2)Oc2ncc(-c3cncnc3)cc2C1=O`, the activity (Tm shift, normalised) was -0.28% (inactive). `N#CCSc1nc(-c2ccccc2)nc2ccc(F)cc12` was tested, and the activity (Tm shift, normalised) was -0.193% (inactive). In the case of `CCC(O)CNc1nc(-n2nc(C)cc2C)nc2sc3c(c12)CC(C)(C)OC3` (stereo not drawn), the activity (Tm shift, normalised) is reported as -0.058% (inactive). `CCS(=O)(=O)Nc1ccc2c(c1)C(=O)N(C)[C@H]1CC[C@@H](CC(=O)Nc3ccccc3)O[C@H]1CO2` was tested, and the activity (Tm shift, normalised) was 0.176% (inactive). For `O=C(NC(=S)Nc1cccc2c(O)cccc12)c1cccc(Br)c1`, the activity (Tm shift, normalised) was -0.32% (inactive). In the case of `COCC(=O)Nc1ccc2c(c1)OC[C@H](C)N(C)C[C@@H](C)[C@@H](OC)CN(C)C2=O`, the activity (Tm shift, normalised) is reported as 38% (active). In the case of `CC(=O)C12CC(C)=C(C)CC1CC1C3CCC4=CC(=O)CCC4(C)C3CCC12C` (stereo not drawn), the activity (Tm shift, normalised) is reported as -0.095% (inactive). For `C[C@H]1CN([C@@H](C)CO)S(=O)(=O)c2ccc(C3=CCCC3)cc2O[C@H]1CN(C)C(=O)Nc1ccc2c(c1)OCO2`, the activity (Tm shift, normalised) was 1.26% (active). With `CS(=O)(=O)Nc1cccc(C2=NN(S(=O)(=O)c3ccccc3)C(c3cccs3)C2)c1` (stereo not drawn) the activity (Tm shift, normalised) was 0.242% (inactive). `COc1ccc(Cc2nc3ccc(C(=O)N4CCC(N(C)C)C4)cc3o2)cc1` (stereo not drawn) was tested, and the activity (Tm shift, normalised) was -0.031% (inactive). With `COc1ccc(Cc2nnc(N/N=C/c3ccccc3O)[nH]c2=O)cc1OC` the activity (Tm shift, normalised) was 0.017% (inactive). For `CCCNC(=O)N1[C@H](C#N)[C@@H](c2ccccc2)[C@H]1CO`, the activity (Tm shift, normalised) was 0.065% (inactive). In the case of `O=[N+]([O-])c1ccc(F)cc1Oc1nc(-c2cccnc2)nc2ccccc12`, the activity (Tm shift, normalised) is reported as 43.2% (active). In the case of `O=C(C[C@H]1C[C@@H]2c3cc(NC(=O)c4cccnc4)ccc3O[C@@H]2[C@H](CO)O1)NCc1ccccn1`, the activity (Tm shift, normalised) is reported as -0.175% (inactive). `CCc1nnc(NS(=O)(=O)c2ccc(NC(=S)NC(=O)c3cccs3)cc2)s1` was tested, and the activity (Tm shift, normalised) was 0.364% (inactive). `CN1c2ccc(-c3ccccc3F)cc2[C@@H]2[C@@H](CCN2C(=O)CN2CCOCC2)[C@H]1CO` was tested, and the activity (Tm shift, normalised) was -0.099% (inactive). `C[C@H](O)C#Cc1ccc2c(c1)O[C@H](CN(C)Cc1ccccn1)[C@H](C)CN([C@H](C)CO)S2(=O)=O` was tested, and the activity (Tm shift, normalised) was -0.169% (inactive). In the case of `N#C[C@@H]1[C@@H](c2ccccc2)[C@H](CO)N1C(=O)c1cc(Cl)cc(Cl)c1`, the activity (Tm shift, normalised) is reported as -0.051% (inactive). With `Cc1ccc(NC(=O)CCC(=O)c2ccc(Br)cc2)cc1` the activity (Tm shift, normalised) was 0.05% (inactive). In the case of `N#CCC(=O)NC1CCC(CC2CCC(NC(=O)CC#N)CC2)CC1` (stereo not drawn), the activity (Tm shift, normalised) is reported as -0.185% (inactive). For `C/C=C/c1cnc2c(c1)C(=O)N([C@H](C)CO)C[C@H](C)[C@@H](CN(C)CC1CCOCC1)O2`, the activity (Tm shift, normalised) was -0.049% (inactive). For `O=C(N[C@H]1CC[C@H](CC(=O)N2CCCCC2)O[C@@H]1CO)c1cccc(F)c1`, the activity (Tm shift, normalised) was -0.194% (inactive) and -0.138% (inactive). `Cc1cc(/C=N/NC(=O)c2cccnc2)c(C)n1CC(C)C` was tested, and the activity (Tm shift, normalised) was 43% (active). In the case of `N#Cc1cc([N+](=O)[O-])ccc1NC(=O)COC(=O)c1cnccn1`, the activity (Tm shift, normalised) is reported as -0.067% (inactive). In the case of `CN(C)CC(=O)Nc1ccc2c(c1)[C@H]1C[C@H](CC(=O)NCc3ccccn3)O[C@@H](CO)[C@H]1O2`, the activity (Tm shift, normalised) is reported as -0.026% (inactive). With `CC(C)NC(=O)Nc1ccc2c(c1)C(=O)N([C@H](C)CO)C[C@@H](C)[C@@H](CN(C)S(=O)(=O)c1ccc(Cl)cc1)OCCCC[C@H](C)O2` the activity (Tm shift, normalised) was -0.402% (inactive). For `O=C(Nc1ccccc1)Nc1nnc(COc2ccccc2F)s1`, the activity (Tm shift, normalised) was 0.184% (inactive). For `Cc1cc(C(=O)Nc2ccc3c(c2)C(=O)N(C)[C@@H]2CC[C@H](CC(=O)NC4CCCC4)O[C@@H]2CO3)no1`, the activity (Tm shift, normalised) was 0.414% (inactive). In the case of `Cc1c(/C=N\NC(=O)c2cc3ccccc3o2)c2ccccc2n1C`, the activity (Tm shift, normalised) is reported as 0.961% (inactive). In the case of `CC(C)[C@@H]1COCn2nncc2CCCC(=O)N1`, the activity (Tm shift, normalised) is reported as -0.193% (inactive). In the case of `O=C(Cn1cnc2c(OCc3ccccc3)ncnc21)NCCCn1ccnc1`, the activity (Tm shift, normalised) is reported as 43.3% (active). With `Cc1ccc(S(=O)(=O)N[C@H]2CCC[C@@H]2O)cc1` the activity (Tm shift, normalised) was -0.275% (inactive). In the case of `O=C(N[C@H]1CC[C@@H](CCNS(=O)(=O)c2ccccc2)O[C@@H]1CO)c1cnccn1`, the activity (Tm shift, normalised) is reported as -0.268% (inactive). In the case of `O=C(C[C@H]1CC[C@H]2[C@@H](COC[C@H](O)CN2Cc2ccncc2)O1)NCC1CC1`, the activity (Tm shift, normalised) is reported as -0.243% (inactive). With `COc1ccc2c3c(n(C)c2c1)[C@H](CO)N(C(C)=O)CC31CCN(Cc2cccnc2)CC1` the activity (Tm shift, normalised) was -0.052% (inactive). `COc1ccc(NC(=O)N[C@@H]2CC[C@H](CC(=O)NC3CCC3)O[C@H]2CO)cc1` was tested, and the activity (Tm shift, normalised) was -0.109% (inactive). With `CN(C)CC(=O)N1[C@@H](CO)[C@H](c2ccccc2)C12CN(C(=O)c1cccc(F)c1)C2` the activity (Tm shift, normalised) was 0.354% (inactive). In the case of `CCCC#Cc1cnc2c(c1)C(=O)N([C@@H](C)CO)C[C@@H](C)[C@@H](CN(C)Cc1ccccc1F)O2`, the activity (Tm shift, normalised) is reported as -0.354% (inactive). With `Cc1nnc(SC(C(=O)Nc2cc(Cl)cc(Cl)c2)c2ccccc2)[nH]c1=O` (stereo not drawn) the activity (Tm shift, normalised) was 1.39% (active). For `Cc1ccc(-n2c(C)cc(C(=O)CSc3nnc4ccccn34)c2C)cc1`, the activity (Tm shift, normalised) was 43.1% (active). For `COc1ccccc1NC(=O)CN(c1ccccc1OC)S(=O)(=O)c1ccccc1`, the activity (Tm shift, normalised) was -0.013% (inactive). For `COc1ccc(NC(=O)CCNC(=O)Cn2cnc3sc4c(c3c2=O)CCCC4)cc1OC`, the activity (Tm shift, normalised) was 0.026% (inactive). `COc1cc(OC)cc(-c2nnc(N(C)C(=O)c3ccncc3)s2)c1` was tested, and the activity (Tm shift, normalised) was -0.259% (inactive). `O=C(NCCN1CCOCC1)c1ccc2c(c1)N(Cc1cccc(Cl)c1)C(=O)c1ccccc1S2(=O)=O` was tested, and the activity (Tm shift, normalised) was -0.426% (inactive). In the case of `O=C(COC(=O)c1cc(-c2cccs2)nn1-c1ccccc1)Nc1cc([N+](=O)[O-])ccc1Cl`, the activity (Tm shift, normalised) is reported as 43.8% (active). `COc1cccc(-c2ccc(CC[C@H]3O[C@H]4CC[C@@H](CO)O[C@H]4C[C@@H]3NS(C)(=O)=O)cc2)c1` was tested, and the activity (Tm shift, normalised) was -0.835% (inactive). With `CO[C@H]1CN(C)C(=O)c2cc(NC(=O)Nc3cccc(F)c3)ccc2OC[C@@H](C)N(C)C[C@H]1C` the activity (Tm shift, normalised) was 0.028% (inactive). In the case of `O=C(OCc1cc(=O)n2ccsc2n1)C1(c2ccc(Cl)cc2)CC1`, the activity (Tm shift, normalised) is reported as 0.39% (inactive). `Cc1ccc(C(=O)C[n+]2cc(-c3ccccc3)n3c2CCCCC3)cc1` was tested, and the activity (Tm shift, normalised) was 44.4% (active). In the case of `C[C@@H]1CN([C@H](C)CO)C(=O)Cc2cc(NC(=O)Cn3cnnn3)ccc2O[C@H]1CN(C)Cc1ccc(C(F)(F)F)cc1`, the activity (Tm shift, normalised) is reported as 1.38% (active). For `O=C(C[C@H]1C[C@H]2c3cc(NC(=O)CC4CC4)ccc3O[C@H]2[C@H](CO)O1)NCc1ccccc1`, the activity (Tm shift, normalised) was 0.206% (inactive). For `O=C(CSc1nn(-c2ccc(F)cc2)c(=S)s1)NC1CCS(=O)(=O)C1` (stereo not drawn), the activity (Tm shift, normalised) was 0.458% (inactive). `NS(=O)(=O)c1cccc(NC(=O)COC(=O)c2cc([N+](=O)[O-])ccc2N2CCCC2)c1` was tested, and the activity (Tm shift, normalised) was 1.34% (active). For `COc1cccc(S(=O)(=O)N2C[C@H](O)COC[C@H]3O[C@@H](CC(=O)N4CCN(c5ccccc5)CC4)CC[C@@H]32)c1`, the activity (Tm shift, normalised) was 0.06% (inactive). For `C/C(=N\Nc1nc(N2CCOCC2)nc(N2CCOCC2)n1)c1ccc([N+](=O)[O-])cc1`, the activity (Tm shift, normalised) was 0.46% (inactive). `CN(C(=O)CSc1nnc(-c2ccc(C(C)(C)C)cc2)n1C)C1CCS(=O)(=O)C1` (stereo not drawn) was tested, and the activity (Tm shift, normalised) was 0.442% (inactive). In the case of `CCC(CC)NC(=O)/C=C/c1cccc([N+](=O)[O-])c1`, the activity (Tm shift, normalised) is reported as -0.166% (inactive). With `Cc1cccc(NC(=O)Nc2ccc3c(c2)OCO3)n1` the activity (Tm shift, normalised) was 43.6% (active).

Source: PubChem BioAssay AID651658 (Broad Institute, 2012)
